# According to ChEMBL document CHEMBL2218924, “A broad activity screen in support of a chemogenomic map for kinase signalling research and drug discovery” (Biochem J, 2013):
# What was measured:
# [1] = target: T1, Ephrin type-B receptor 1 (Homo sapiens) (UniProt P54762); settings: at 10 µM
# T1 sequence (whole entry): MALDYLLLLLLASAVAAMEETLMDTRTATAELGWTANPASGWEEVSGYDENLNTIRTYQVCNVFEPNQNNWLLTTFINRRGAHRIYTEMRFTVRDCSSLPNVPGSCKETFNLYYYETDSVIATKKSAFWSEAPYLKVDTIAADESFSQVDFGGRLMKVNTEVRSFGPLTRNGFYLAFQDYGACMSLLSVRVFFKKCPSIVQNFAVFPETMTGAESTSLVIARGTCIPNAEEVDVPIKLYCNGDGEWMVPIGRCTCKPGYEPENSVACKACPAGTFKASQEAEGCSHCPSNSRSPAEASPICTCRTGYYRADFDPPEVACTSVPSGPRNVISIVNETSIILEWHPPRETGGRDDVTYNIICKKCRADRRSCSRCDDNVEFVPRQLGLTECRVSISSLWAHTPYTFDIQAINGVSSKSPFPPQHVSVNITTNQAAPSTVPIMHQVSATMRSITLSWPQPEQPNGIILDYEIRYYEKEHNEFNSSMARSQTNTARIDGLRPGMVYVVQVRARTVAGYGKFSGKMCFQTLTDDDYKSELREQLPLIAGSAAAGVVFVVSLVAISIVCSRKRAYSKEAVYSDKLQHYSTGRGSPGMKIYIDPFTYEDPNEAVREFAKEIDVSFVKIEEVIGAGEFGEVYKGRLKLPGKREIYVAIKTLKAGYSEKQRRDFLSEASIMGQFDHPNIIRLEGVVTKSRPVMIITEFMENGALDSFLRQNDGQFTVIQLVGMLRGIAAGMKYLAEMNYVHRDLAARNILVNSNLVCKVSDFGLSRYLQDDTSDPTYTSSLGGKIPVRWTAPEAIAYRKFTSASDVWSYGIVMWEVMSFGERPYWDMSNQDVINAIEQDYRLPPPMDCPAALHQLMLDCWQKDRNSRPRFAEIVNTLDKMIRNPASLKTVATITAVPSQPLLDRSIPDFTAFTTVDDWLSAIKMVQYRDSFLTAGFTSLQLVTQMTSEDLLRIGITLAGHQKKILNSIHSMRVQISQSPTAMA
# [2] = target: T2, Ephrin type-B receptor 2 (Homo sapiens) (UniProt P29323); settings: at 1 µM
# T2 sequence (whole entry): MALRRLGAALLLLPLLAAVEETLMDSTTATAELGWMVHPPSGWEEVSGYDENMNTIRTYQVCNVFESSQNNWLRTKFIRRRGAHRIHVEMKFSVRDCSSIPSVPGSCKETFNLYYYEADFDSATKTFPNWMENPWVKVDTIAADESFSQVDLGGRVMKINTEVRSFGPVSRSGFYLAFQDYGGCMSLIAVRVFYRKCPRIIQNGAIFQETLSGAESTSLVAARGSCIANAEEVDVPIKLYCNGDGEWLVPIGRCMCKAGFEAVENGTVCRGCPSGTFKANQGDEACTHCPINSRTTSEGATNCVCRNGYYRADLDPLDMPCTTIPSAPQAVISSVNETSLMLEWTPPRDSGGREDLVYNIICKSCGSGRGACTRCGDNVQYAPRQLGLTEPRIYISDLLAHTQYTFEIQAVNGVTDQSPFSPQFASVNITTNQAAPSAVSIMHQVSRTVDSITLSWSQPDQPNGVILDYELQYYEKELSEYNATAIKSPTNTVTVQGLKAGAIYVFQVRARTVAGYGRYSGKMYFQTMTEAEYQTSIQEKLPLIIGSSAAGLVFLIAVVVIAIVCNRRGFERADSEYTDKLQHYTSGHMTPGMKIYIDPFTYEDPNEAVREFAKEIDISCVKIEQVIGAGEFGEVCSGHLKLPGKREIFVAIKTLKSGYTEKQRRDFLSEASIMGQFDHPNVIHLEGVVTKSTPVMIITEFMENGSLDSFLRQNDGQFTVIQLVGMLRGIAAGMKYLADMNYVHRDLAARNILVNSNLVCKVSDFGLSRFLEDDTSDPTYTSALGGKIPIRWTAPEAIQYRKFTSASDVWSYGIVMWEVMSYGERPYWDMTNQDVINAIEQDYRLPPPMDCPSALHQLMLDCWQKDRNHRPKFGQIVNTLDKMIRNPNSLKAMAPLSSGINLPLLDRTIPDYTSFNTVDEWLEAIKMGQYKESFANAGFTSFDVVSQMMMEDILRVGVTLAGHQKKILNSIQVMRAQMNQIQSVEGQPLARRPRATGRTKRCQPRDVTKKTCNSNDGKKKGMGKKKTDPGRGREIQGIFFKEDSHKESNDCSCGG
# [3] = target: T2, Ephrin type-B receptor 2 (Homo sapiens); settings: at 10 µM
# [4] = target: T3, Ephrin type-B receptor 3 (Homo sapiens) (UniProt P54753); settings: at 1 µM
# T3 sequence (whole entry): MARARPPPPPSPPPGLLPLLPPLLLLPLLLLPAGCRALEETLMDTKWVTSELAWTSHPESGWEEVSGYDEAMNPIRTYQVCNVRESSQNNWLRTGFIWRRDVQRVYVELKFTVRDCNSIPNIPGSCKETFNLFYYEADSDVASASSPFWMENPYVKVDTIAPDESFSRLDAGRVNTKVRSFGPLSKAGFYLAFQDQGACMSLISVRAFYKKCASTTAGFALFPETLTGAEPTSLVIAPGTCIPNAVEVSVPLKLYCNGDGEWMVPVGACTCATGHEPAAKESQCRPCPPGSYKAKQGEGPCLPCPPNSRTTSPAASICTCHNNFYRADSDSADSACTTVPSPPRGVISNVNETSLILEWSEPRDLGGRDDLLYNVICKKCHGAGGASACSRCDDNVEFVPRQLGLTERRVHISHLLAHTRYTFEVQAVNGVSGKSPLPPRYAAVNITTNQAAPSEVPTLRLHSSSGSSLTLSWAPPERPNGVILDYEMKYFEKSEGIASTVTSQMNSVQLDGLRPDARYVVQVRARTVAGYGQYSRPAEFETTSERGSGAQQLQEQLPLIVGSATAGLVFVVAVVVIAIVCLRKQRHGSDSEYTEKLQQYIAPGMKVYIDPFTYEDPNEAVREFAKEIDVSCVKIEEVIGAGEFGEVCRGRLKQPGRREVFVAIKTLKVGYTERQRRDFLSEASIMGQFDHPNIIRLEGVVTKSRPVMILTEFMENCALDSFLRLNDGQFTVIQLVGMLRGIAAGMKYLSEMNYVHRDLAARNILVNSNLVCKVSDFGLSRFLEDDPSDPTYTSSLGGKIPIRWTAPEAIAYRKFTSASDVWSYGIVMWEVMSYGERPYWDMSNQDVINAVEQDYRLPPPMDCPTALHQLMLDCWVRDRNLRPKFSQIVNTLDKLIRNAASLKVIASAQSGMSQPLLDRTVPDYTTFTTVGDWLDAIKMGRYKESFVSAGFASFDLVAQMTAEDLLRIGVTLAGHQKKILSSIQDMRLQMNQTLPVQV
# [5] = target: T3, Ephrin type-B receptor 3 (Homo sapiens); settings: at 10 µM
# [6] = target: T4, Ephrin type-B receptor 4 (Homo sapiens) (UniProt P54760); settings: at 1 µM
# T4 sequence (whole entry): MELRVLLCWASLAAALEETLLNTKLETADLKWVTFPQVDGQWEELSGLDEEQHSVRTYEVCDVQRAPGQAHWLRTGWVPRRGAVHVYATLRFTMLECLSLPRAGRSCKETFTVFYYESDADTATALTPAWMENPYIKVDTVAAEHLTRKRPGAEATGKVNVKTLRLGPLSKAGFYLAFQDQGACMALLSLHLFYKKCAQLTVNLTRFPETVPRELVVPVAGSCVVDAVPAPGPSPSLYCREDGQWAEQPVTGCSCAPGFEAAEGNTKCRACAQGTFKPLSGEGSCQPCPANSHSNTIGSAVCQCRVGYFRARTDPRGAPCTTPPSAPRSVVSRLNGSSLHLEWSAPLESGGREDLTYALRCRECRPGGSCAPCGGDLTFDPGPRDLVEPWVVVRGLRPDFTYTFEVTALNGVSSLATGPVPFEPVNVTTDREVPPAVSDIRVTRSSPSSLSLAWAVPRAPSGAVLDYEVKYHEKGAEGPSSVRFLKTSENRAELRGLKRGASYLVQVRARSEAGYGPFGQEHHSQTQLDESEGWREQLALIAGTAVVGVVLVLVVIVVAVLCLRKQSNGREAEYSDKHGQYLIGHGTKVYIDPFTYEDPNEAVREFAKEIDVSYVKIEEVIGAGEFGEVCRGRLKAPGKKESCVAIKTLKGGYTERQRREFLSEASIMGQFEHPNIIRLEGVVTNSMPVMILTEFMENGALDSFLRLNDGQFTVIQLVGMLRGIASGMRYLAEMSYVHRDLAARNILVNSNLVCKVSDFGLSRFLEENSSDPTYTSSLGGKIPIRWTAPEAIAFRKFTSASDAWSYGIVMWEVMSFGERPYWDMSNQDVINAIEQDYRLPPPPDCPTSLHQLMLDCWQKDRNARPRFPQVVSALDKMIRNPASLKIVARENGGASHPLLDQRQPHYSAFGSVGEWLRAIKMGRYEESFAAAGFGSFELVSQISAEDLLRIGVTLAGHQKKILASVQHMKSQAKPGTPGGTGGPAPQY
# [7] = target: T4, Ephrin type-B receptor 4 (Homo sapiens); settings: at 10 µM
# [8] = target: Receptor tyrosine-protein kinase erbB-4 (Homo sapiens) (UniProt Q15303); settings: at 1 µM
# Chain of Receptor tyrosine-protein kinase erbB-4 (Homo sapiens) (Q15303 whole entry): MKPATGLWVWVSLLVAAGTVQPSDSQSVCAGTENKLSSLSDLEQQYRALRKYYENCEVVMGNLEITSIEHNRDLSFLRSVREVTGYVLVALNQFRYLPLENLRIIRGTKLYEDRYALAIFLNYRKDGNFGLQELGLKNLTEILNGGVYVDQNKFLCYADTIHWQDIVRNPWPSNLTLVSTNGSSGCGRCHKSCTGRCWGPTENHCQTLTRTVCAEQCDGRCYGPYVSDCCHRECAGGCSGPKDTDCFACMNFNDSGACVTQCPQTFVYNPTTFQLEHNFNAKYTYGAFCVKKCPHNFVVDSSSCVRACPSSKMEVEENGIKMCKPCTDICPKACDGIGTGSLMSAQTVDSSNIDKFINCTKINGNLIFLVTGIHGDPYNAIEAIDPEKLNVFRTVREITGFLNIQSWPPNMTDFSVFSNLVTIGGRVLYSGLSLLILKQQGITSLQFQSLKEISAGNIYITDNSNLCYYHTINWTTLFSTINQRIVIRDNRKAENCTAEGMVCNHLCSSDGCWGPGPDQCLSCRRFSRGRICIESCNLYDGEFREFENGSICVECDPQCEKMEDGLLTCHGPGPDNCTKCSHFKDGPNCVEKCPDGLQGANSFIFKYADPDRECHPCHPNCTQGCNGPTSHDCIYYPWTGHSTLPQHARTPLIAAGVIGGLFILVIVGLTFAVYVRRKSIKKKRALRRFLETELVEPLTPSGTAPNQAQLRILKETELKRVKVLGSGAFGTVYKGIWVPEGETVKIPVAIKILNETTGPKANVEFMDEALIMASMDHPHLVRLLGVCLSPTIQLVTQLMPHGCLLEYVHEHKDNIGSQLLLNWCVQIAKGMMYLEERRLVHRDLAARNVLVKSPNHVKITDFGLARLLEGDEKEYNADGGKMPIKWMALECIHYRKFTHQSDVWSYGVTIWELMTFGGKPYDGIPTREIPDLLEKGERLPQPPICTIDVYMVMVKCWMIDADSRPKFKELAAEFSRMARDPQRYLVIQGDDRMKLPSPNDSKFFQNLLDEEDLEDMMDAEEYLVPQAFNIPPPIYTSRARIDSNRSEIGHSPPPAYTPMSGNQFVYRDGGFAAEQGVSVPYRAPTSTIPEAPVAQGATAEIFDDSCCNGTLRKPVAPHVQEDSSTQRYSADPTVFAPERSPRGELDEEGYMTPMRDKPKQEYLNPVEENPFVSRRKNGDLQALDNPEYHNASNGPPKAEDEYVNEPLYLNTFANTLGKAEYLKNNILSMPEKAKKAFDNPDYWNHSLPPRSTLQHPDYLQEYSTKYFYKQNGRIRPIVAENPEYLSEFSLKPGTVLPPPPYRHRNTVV
# [9] = target: Receptor tyrosine-protein kinase erbB-4 (Homo sapiens) (UniProt Q15303); settings: at 10 µM
# [10] = target: Focal adhesion kinase 1 (Homo sapiens) (UniProt Q05397); settings: at 1 µM
# Chain of Focal adhesion kinase 1 (Homo sapiens) (Q05397 2-1052 limits assumed): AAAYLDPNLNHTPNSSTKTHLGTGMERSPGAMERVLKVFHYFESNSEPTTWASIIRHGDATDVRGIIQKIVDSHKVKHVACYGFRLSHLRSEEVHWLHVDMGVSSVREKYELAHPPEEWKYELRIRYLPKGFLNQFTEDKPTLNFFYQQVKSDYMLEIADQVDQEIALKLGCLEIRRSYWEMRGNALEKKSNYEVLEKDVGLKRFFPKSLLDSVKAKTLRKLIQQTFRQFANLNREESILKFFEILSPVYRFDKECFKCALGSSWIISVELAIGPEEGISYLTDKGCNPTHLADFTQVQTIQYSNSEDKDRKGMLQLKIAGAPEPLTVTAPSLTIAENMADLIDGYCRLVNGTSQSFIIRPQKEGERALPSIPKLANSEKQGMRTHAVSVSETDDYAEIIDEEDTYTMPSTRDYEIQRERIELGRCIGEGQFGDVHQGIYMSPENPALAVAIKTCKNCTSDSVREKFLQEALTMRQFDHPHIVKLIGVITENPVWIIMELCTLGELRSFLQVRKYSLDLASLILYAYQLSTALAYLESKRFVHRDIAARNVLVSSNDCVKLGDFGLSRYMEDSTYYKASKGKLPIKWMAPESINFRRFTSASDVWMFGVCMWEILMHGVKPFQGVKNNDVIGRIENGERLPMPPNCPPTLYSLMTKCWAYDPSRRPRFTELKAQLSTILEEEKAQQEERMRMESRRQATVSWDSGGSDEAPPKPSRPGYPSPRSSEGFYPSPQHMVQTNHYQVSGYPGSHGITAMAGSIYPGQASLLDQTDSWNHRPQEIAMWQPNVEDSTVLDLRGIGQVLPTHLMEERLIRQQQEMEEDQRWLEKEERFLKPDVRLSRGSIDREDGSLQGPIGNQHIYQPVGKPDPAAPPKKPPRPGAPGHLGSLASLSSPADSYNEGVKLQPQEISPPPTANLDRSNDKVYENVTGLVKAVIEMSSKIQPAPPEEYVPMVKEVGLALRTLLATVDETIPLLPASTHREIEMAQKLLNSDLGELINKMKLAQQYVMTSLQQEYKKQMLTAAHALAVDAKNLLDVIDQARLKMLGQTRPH
structure (smiles),measurement,setting,value
CC(=O)O/N=C1\C(=C2\C(=O)Nc3cc(Br)ccc32)Nc2ccccc21,residual activity,[1],47%
same,residual activity,[2],103%
same,residual activity,[3],60%
same,residual activity,[4],107% (inactive)
same,residual activity,[5],107%
same,residual activity,[6],71%
same,residual activity,[7],65%
same,residual activity,[8],96%
same,residual activity,[9],90%
same,residual activity,[10],95%
